# Results: ChEMBL document CHEMBL3988442, “University of Dundee, Small-Polar-MMV Screening Library” (2021)
# Screen size: about 66,000 compounds; about 960 (1.5%) showed an effect of 50% or more. Many of the other results were omitted from the sample, so strong results are more common in it than they were.
# Test system: Trypanosoma brucei
# Test: Trypanosoma brucei 72 hour study
# Assay type: functional, organism-based
# Set-up: scale not given: in the data most compounds retested in dose-response had high values
smiles,measurement,setting,value
CC(C)CC(=O)N1C[C@@H]2CCN(c3ncccn3)C[C@@H]2C1.O=C(O)C(F)(F)F,Percent Effect,"30.3 µM, […]",-27.97%
Cc1cnc(C(=O)N2C[C@H]3CN(Cc4nccs4)C[C@H]3C2)cn1,Percent Effect,"30 µM, 30.03 µM",-50.26%
O=C(N1CCCC1)N1Cc2nccn2CC(COc2cccnc2)C1.O=C(O)C(F)(F)F (stereo unspecified),Percent Effect,"30.3 µM, […]",-5.824%
O=C(NCCc1ccn(-c2ccccc2)n1)N1CCSCC1,Percent Effect,10 µM,92.88%
O=C(NCCNc1ccccn1)N1CCSCC1,Percent Effect,"30 µM, 30.03 µM",-32.01%
CC1(C)CN(C(=O)NCCc2ccn(-c3ccccc3)n2)CCO1,Percent Effect,"30 µM, 30.03 µM",-25.69%
CCC(C(=O)NCCc1ccn(-c2ccccc2)n1)N1CCCC1=O (stereo unspecified),Percent Effect,"30 µM, 30.03 µM",-6.42%
O=C(NCCc1ccn(-c2ccccc2)n1)N1CCC1,Percent Effect,"30 µM, 30.03 µM",105.4%
O=C(NCc1nn(-c2ccccc2)c2c1CCC2)N1CCSCC1,Percent Effect,"30 µM, 30.03 µM",-15.48%
O=C(O)C(F)(F)F.c1csc(CN2C[C@H](OCC3CCOCC3)[C@H]3COC[C@H]32)n1,Percent Effect,"30.3 µM, […]",-15.06%
CS(=O)(=O)N1CC[C@H]2OCC[C@@]2(C(=O)NCCc2ccccn2)C1.O=C(O)C(F)(F)F,Percent Effect,"30.3 µM, […]",-43.43%
CC(C)(C)n1ncc(NCC(O)c2ccc(F)c(F)c2)c(Cl)c1=O (stereo unspecified),Percent Effect,"30 µM, 30.03 µM",-7.617%
CN(Cc1ccccn1)C(=O)[C@H]1CO[C@H]2CCN(CC3CC3)C[C@H]2C1.O=C(O)C(F)(F)F.O=C(O)C(F)(F)F,Percent Effect,"30.3 µM, […]",-96.69%
CNc1ncccc1C(=O)N1CCc2c(nc(N)[nH]c2=O)C1,Percent Effect,"30 µM, 30.03 µM",-10.23%
O=C(O)C(F)(F)F.O=C(O)C(F)(F)F.c1cncc(CN2CCc3c(nnn3CC3CC3)C2COCC2CC2)c1 (stereo unspecified),Percent Effect,"30 µM, 30.03 µM",26.56%
CC(=O)N1CCC2(C=C(C(=O)NC3CC3)c3ccccc32)CC1,Percent Effect,"30.3 µM, […]",3.653%
O=C(Nc1ccccc1)C1=CC2(CCNCC2)c2ccccc21,Percent Effect,"30.3 µM, […]",93.57%
O=C(C1=CC2(CCNCC2)c2ccccc21)N1CCCC1,Percent Effect,"30 µM, 30.03 µM",-13.07%
CC(=O)N1CCCC(c2ccc(Br)cn2)C1 (stereo unspecified),Percent Effect,"30.3 µM, […]",11.45%
CC(=O)N1CCCC(c2ccc(Cc3ccccc3)cn2)C1 (stereo unspecified),Percent Effect,"30.3 µM, […]",98.95%
CC(=O)N1CCCC(c2ccccn2)C1 (stereo unspecified),Percent Effect,"30.3 µM, […]",-37.51%
CS(=O)(=O)Cc1nc(CN2CCc3ccccc3CC2)cs1,Percent Effect,"30.3 µM, […]",3.123%
CS(=O)(=O)Cc1nc(CN2CCOc3ccccc3C2)cs1,Percent Effect,"30.3 µM, […]",7.732%
CC1(C)CN(Cc2csc(CS(C)(=O)=O)n2)Cc2ccccc21,Percent Effect,"30.3 µM, […]",100.6%
CCc1noc(CN(C)CC(c2cccs2)N2CCOCC2)n1 (stereo unspecified),Percent Effect,"30.3 µM, […]",-14.32%
O=C1CC[C@]2(CC[C@@H](NC(=O)NCc3ccccc3)CC2)N1,Percent Effect,"30.3 µM, […]",-21.31%
COC(=O)[C@@H]1Cc2c[nH]c3cccc(c23)[C@H](CC(C)C)N1,Percent Effect,"30.3 µM, […]",0.4079%
CC(C)C[C@@H]1N[C@H](C(=O)NC(C)C)Cc2c[nH]c3cccc1c23,Percent Effect,"30.3 µM, […]",19.91%
O=C(NC1CCOCC1)C1CC(=O)N(Cc2ccccn2)C1 (stereo unspecified),Percent Effect,"30 µM, 30.03 µM",11.72%
CC(C)C[C@@H]1N[C@H](C(=O)NC2CCOCC2)Cc2c[nH]c3cccc1c23,Percent Effect,"30.3 µM, […]",74.51%
CCc1cccc(N2CCC(NC(=O)C3CCOCC3)CC2)c1,Percent Effect,10 µM,-25.13%
same,Percent Effect,"30.3 µM, […]",-1.63%
CC(C)C[C@@H]1N[C@H](C(=O)NCC2CC2)Cc2c[nH]c3cccc1c23,Percent Effect,"30.3 µM, […]",62.49%
Cc1cnn(C2CCCN(C(=O)Cc3ccc(C#N)cc3)C2)c1 (stereo unspecified),Percent Effect,10 µM,-12.45%
same,Percent Effect,"30.3 µM, […]",-6.124%
CC(C)=CCN1C(=O)[C@H]2CC[C@@H]1CN(c1ncccc1F)C2,Percent Effect,"30 µM, 30.03 µM",-6.371%
Cc1cc(=O)n(CCNS(=O)(=O)c2cccc(C(F)(F)F)c2)cn1,Percent Effect,"30 µM, 30.03 µM",-14.9%
CN(C)CC(=O)N1CCC2(CCc3cc(-c4cccnc4)ccc32)CC1.O=C(O)C(F)(F)F.O=C(O)C(F)(F)F,Percent Effect,"30.3 µM, […]",1.858%
O=C(O)C(F)(F)F.O=C(O)C(F)(F)F.c1cncc(-c2ccc3c(c2)CCC32CCN(Cc3nccs3)CC2)c1,Percent Effect,"30.3 µM, […]",13.64%
O=C(O)C(F)(F)F.O=C(O)C(F)(F)F.c1cncc(-c2ccc3c(c2)CCC32CCN(Cc3ccco3)CC2)c1,Percent Effect,"30.3 µM, […]",53.48%
CNC(=O)CN1CC[C@H]2CN(C(=O)c3cccc(C)c3)C[C@H]2C1.O=C(O)C(F)(F)F,Percent Effect,"30.3 µM, […]",-49.02%
CC[C@H](C)[C@H](N)C(=O)Nc1nc(-c2cnc(N(C)CCO)nc2)cs1,Percent Effect,"30.3 µM, […]",-2.058%
CC[C@@H](C)[C@@H](N)C(=O)Nc1cccc(-c2cnc(N)nc2)c1,Percent Effect,"30.3 µM, […]",-21.58%
CC[C@@H](C)[C@@H](N)C(=O)Nc1cccc(-c2cnc(N(C)C)nc2)c1,Percent Effect,"30.3 µM, […]",97.6%
CC[C@H](C)[C@H](N)C(=O)Nc1nc(-c2cnc(N(C)C)nc2)cs1,Percent Effect,"30.3 µM, […]",53.79%
CC[C@@H](C)[C@@H](N)C(=O)Nc1cccc(-c2cnc(N(C)CCO)nc2)c1,Percent Effect,"30.3 µM, […]",-10.78%
